Active and inactive are the calls of the source. Rule for the calls, unless noted: active = hit-call score of the fitted dose curve at least 0.9, where 1 is the maximum; inactive = score below 0.9.
What follows are compounds tested on TIMP metallopeptidase inhibitor 1 (TIMP1), TIMP1 (gene 7076) (assay: BSK_MyoF_TIMP1: BioMAP Diversity Plus: MyoF Assay for TIMP metallopeptidase inhibitor 1 (TIMP1) Biomarker Activity (AID 2284269)). Conditions: primary human lung fibroblasts.
Procedure, shortened: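 TIMP-1 levels were determined by ELISA in human lung fibroblasts treated for 24 h. DMSO served as negative control and baseline for upward curve fitting.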

SMILES	AC50	outcome
O=C1C(Cl)=C(Cl)C(=O)C(Cl)=C1Cl	28 µM (active)	
CC(C)(c1cc(Cl)c(O)c(Cl)c1)c1cc(Cl)c(O)c(Cl)c1	9.55 µM (active)	
COCC(=O)N(c1c(C)cccc1C)N1CCOC1=O		inactive
CC(C)CCCCCCCOP(=O)(Oc1ccccc1)Oc1ccccc1	20 µM (active)	
C=CCN(CC=C)C(=O)C(Cl)Cl		inactive
c1ccc(Nc2ccc3ccccc3c2)cc1	34.4 µM (active)	
Cc1ccc(OP(=O)(Oc2ccc(C)cc2)Oc2ccc(C)cc2)cc1 (tested in a mixture with another compound)		inactive
O=S(=O)(c1ccccc1)c1ccccc1		inactive
CC(=O)/C=C/c1ccccc1		inactive

The compounds below were run on SERPINA7 (gene 6906) (assay: CCTE_GLTED_hTBG: CCTE's human Thyroxine-binding Globulin (TBG) Inhibition Assay, Great Lakes Toxicology and Ecology Division (GLTED) Lab (AID 2284343; active = hit-call score of the fitted dose curve at least 0.9, where 1 is the maximum;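 note: active chemicals lower fluorescence versus DMSO baseline by displacing probe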)). Conditions: not given.
Procedure, shortened: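 Steps: combine TBG with chemical; incubate 2 hours so that disruptors release ANSA; record fluorescence (380 ex, 475 em). Loss of signal was fitted against DMSO controls.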

SMILES	AC50
CC(C)(c1cc(Cl)c(O)c(Cl)c1)c1cc(Cl)c(O)c(Cl)c1	8.77 µM (active)
Cc1ccc(OP(=O)(Oc2ccc(C)cc2)Oc2ccc(C)cc2)cc1 (tested in a mixture with another compound)	1.03 µM (active)
c1ccc(P(c2ccccc2)c2ccccc2)cc1	41.7 µM (active)
CCOC(=O)COc1ccc(Cl)cc1Cl	24.6 µM (active)
O=C1Nc2ccc(Cl)cc2C(c2ccccc2)=NC1O (centres undefined)	37.3 µM (active)

From PubChem BioAssay (EPA / NIEHS)
